Assay outcomes from PubChem.
MCF10A rerep = induces DNA re-replication in MCF 10a normal breast cells. MCF 10A DNA re-replication, Hoechst nuclear intensity, 48 h. Potency, µM (highest dose often 46.1 µM), inactives show at the highest dose activity, positive = re-replication, hits mostly activators. actives 2.9% (n = 350,000). AID 624296; note: % of control where 0% means no effect; nearly all actives have a fitted effect of over 50% in size
SW480 rerep = induces DNA re-replication in SW480 colon adenocarcinoma cells. AID 624297. SW480 DNA re-replication, Hoechst DNA content imaging, 48 h. Potency, µM (top dose mostly 46.1 µM), for the others: at the highest dose re-replication activation, hits mostly activators. actives 1.8% (n = 340,000); note: % of control where 0% means no effect; nearly all actives have a fitted effect of over 55% in size
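First, 250 cells per well were seeded. Next, compound or vehicle (23 nL) was pinned in, plates sat 48 hr at 37 C. Finally Hoechst was added for 40 min before fluorescence scanning.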
RORgamma inh = blocks mouse ROR gamma transcriptional activity | P51450 | Drosophila S2 Gal4-RORgamma UAS-luciferase reporter, 20 h | Potency, µM (doses to about 53.6 µM), without a hit: at the highest dose activity change, negative = inhibition, actives largely listed as inhibitors | actives 5.4% (n = 310,000); note: % is set by controls: 0 for no effect and ±100 for the full control effect; nearly all actives have a fitted effect of over 60% in size
Target sequence (P51450 whole entry, looked up, the tested form may be a part): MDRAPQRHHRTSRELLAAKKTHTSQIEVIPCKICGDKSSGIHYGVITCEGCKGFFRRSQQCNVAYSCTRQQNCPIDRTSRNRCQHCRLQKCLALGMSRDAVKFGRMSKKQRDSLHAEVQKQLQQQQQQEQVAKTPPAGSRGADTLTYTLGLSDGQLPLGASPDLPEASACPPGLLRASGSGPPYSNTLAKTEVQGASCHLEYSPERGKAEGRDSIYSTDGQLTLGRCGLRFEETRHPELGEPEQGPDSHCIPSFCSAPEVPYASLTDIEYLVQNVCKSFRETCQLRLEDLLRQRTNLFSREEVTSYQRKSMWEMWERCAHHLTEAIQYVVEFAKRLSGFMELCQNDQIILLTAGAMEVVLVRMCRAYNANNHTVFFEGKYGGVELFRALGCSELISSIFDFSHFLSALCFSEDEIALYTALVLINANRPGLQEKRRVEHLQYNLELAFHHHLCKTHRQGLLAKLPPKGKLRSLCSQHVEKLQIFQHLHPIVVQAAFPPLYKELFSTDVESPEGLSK
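Drosophila S2 cells stably expressing Gal4-DBD/mouse RORγ fusion under metallothionein promoter plus UAS-luciferase; compound 1 h, then 700 uM CuSO4 induction for 20 h at ambient temperature; inhibition read as reduced luminescence.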
Gal4-VP16 FLuc = Gal4-VP16 reporter inhibition counter-screen; Drosophila S2 Gal4-VP16 UAS-luciferase, luminescence, 20 h; Potency, µM (highest dose often 53.6 µM), for inactives: at the top dose activity, negative = inhibition, usual class: inhibitors; actives 3.5% (n = 310,000);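 note: Gal4-VP16 expression switched on by copper sulfate through the metallothionein promoter; % is set by controls: 0 for no effect and ±100 for the full control effect; nearly all actives have a fitted effect of over 50% in size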
KB-V1 MDR tox = kills drug-selected multidrug resistant KB-V1 cells; KB-V1 MDR cells viability, CellTiter-Glo, 72 h; Potency, µM (doses to about 46.1 µM), hits mostly cytotoxic; actives 3.4% (n = 400,000); AID 1347076; note: % is set by controls: 0 for no effect and ±100 for the full control effect; nearly all actives have a fitted effect of over 60% in size
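qHTS viability screen in drug-selected KB-V1 MDR cells: 72 h compound treatment at 37 degrees C, ATP luminescence end point.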
KB-3-1 cytotox = kills parental KB-3-1 adenocarcinoma cells | KB-3-1 viability, CellTiter-Glo ATP luminescence, 72 h | Potency, µM (top dose mostly 46.1 µM), actives largely listed as cytotoxic | actives 1.4% (n = 400,000) | AID 1347075; note: % is set by controls: 0 for no effect and ±100 for the full control effect; nearly all actives have a fitted effect of over 60% in size
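Parental KB-3-1 viability, qHTS format: 72 h compound exposure, 37 °C; CellTiter-Glo; media-only wells and DMSO plates as controls; concentration-effect fits on corrected data.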
An asterisk follows results filed as active; i = inactive; u = inconclusive; x = no result shown; [ ] = another dose, or the depositor's remark. Hits are enriched below; roughly 10% of the tested compounds scored in any of these assays. Calls come from the whole dose curve; as a rule, active = well fitted curve in the direction sought with a large enough effect; inconclusive = small, poorly fitted or top-dose-only effect, or another doubt; inactive = no such curve, though single readings can be large; an effect the other way counts as inactive or inconclusive. Potency is the fitted concentration of half-maximal effect.

SMILES	MCF10A rerep	SW480 rerep	RORgamma inh	Gal4-VP16 FLuc	KB-V1 MDR tox	KB-3-1 cytotox
CCc1ccc(NC(=O)Cn2c(SCc3ccc(C)cc3)nc3ccncc32)cc1	x	x	x	x	i	i
CCn1c(=O)c2c(nc3n2CCN3c2ccc(OC)cc2)n(C)c1=O	x	x	x	x	i	i
Cc1[nH]n(-c2ccccc2)c(=O)c1/C=N/NC(=O)c1cccc(F)c1	12.8%	u	0.562µM*	1.26µM*	u	u
Cc1ccc(C(=O)/C=C/C(=O)c2ccc(C)cc2)cc1	3.66µM*	-3.1%	5.01µM*	u	i	i
O=C(NN=Cc1ccccc1Cl)c1ccc([N+](=O)[O-])cc1	-4.9%	-11.0%	x	x	i	u
COc1cc(NC(=O)COCc2cc(-c3ccc4c(c3)OCO4)on2)cc(OC)c1	x	x	x	x	i	i
CC[C@@H](NC(=O)[C@H](Cc1ccccc1)NC(=O)CC[C@H]1O[C@@H](n2ccc(=O)[nH]c2=O)[C@H](O)[C@@H]1O)c1ccccc1	x	x	x	x	i	i
Cc1cc(OCC(=O)Nc2ccccc2N2CCCCC2)ccc1C(C)C	u	u	x	x	i	i
CN(C)c1ccc(C(CNC(=O)c2c(F)cccc2Cl)N2CCOCC2)cc1 (stereo not given)	x	x	x	x	i	i
CC(=O)Nc1cccc(-c2ccnc3c2CC(C)(C(=O)NCc2ccc(F)c(F)c2)O3)c1 (stereo not given)	x	x	x	x	u	14.6µM*
CC1=NN(C(=O)c2ccccc2-n2cccc2)C(O)(C(F)(F)F)C1 (stereo not given)	6.2%	-20.3%	10µM*	u	i	i
COCCN(C(=O)c1snc(C(N)=O)c1N)C(C(=O)NC1CCCCC1)c1ccc(F)cc1 (stereo not given)	16.4µM*	u	-0.4%	-0.2%	i	i
O=C(NC1CCCCC1)N1CCCCCC1	-2.8%	-7.4%	-5.3%	2.4%	i	i
O=C(Nc1ccc(NC(=O)C2CC2)nc1)c1cnccn1	1.9%	-29.1%	10.9%	-14.3%	i	i
COc1cccc(CNc2nc(NCc3ccccc3)nc3ccsc23)c1	x	x	x	x	9.2µM*	u
CCOC(=O)/C(=C/C=C/c1ccccc1)NC(=O)c1ccccc1	3.0%	0.4%	-11.2%	2.6%	i	i
CC(=O)c1cc(-c2ccc(F)cc2)n(CC(=O)NCc2ccc(C)cc2)c1C	x	x	x	x	i	i
COc1cccc(COc2cc3ccccc3nc2C)c1	6.8%	6.6%	-27.0%	5.01µM*	u	u
Cc1ccc(NC(=O)c2ccc(S(=O)(=O)N3CCOCC3)cc2)nc1	-0.2%	-6.7%	17.1%	5.5%	16.4µM*	i
CC(=O)NC(c1ccc(Cl)cc1Cl)c1ccc2cccnc2c1O (stereo not given)	u	10.5%	2µM*	1.78µM*	i	u
N#C/C(=C\c1cccnc1)c1nc2ccccc2[nH]1	u	u	u	-13.6%	23.1µM*	u
COc1cc(C)c(C(C)C)cc1S(=O)(=O)n1cnc(C)c1	u	5.17µM*	-16.6%	-9.1%	u	5.17µM*
COc1ccc(/C(C)=N/Nc2nncc3ccccc23)cc1	-8.1%	-5.8%	u	-10.5%	i	i
COc1ccc(C2=NOC(C(=O)NCc3cccs3)C2)cc1OC (stereo not given)	1.16µM*	5.17µM*	17.8%	15.6%	5.17µM*	4.61µM*
CCOC(=O)c1cccc(NC(=O)CCS(=O)(=O)c2ccc3c(c2)CC(=O)N3C)c1	x	x	x	x	u	i
NC(=O)C1CCN(c2ncnc(-c3ccc4c(c3)OCCCO4)n2)CC1	x	x	x	x	i	i
CCNC(=S)NNc1nncc2ccccc12	-5.2%	16.7%	0.501µM*	3.16µM*	i	i
